Key:
Assay type in all cases: functional
[1] = tested on: Plasmodium falciparum; test: GSK_TCMDC: Inhibition of Plasmodium falciparum 3D7 in whole red blood cells, using parasite LDH activity as an index of growth. Test compounds present at 2uM
[2] = tested on: Plasmodium falciparum; test: GSK_TCMDC: Inhibition of Plasmodium falciparum Dd2 in whole red blood cells, using parasite LDH activity as an index of growth. Test compounds present at 2uM
[3] = tested on: HepG2; test: GSK_TCMDC: Percent inhibition of human HepG2 cell line. Test compounds present at 10uM.

**Q.** Which Inhibition [1] does the source give for `COc1ccc2[nH]ccc(=NN=Cc3cccc(C)n3)c2c1` here?
**A.** 100%

**Q.** What about the Inhibition [2] of the same compound?
**A.** 99%

**Q.** What about the Inhibition [3] of the same compound?
**A.** 16%

**Q.** How did the Inhibition [1] turn out when `Cl.O=C(Nc1ccc(C(=O)OCC2CCCN3CCCCC23)cc1)c1ccc(Cl)c(Cl)c1` (stereo unspecified) was run?
**A.** 99%

**Q.** What about the Inhibition [2] of the same compound?
**A.** 37%

**Q.** And the Inhibition [3]?
**A.** 20%

**Q.** For `CO/C(=C\C=C\c1cc2cc(Cl)c(Cl)cc2[nH]1)C(=O)NC1CC(C)N(C)C(C)C1` (stereo unspecified), which Inhibition [1] is on record?
**A.** 97%

**Q.** And the Inhibition [2]?
**A.** 57%

**Q.** And the Inhibition [3]?
**A.** 64%

**Q.** With `CN1CCN(c2ccnc3cc4ccccc4cc23)CC1` as the compound, how does the Inhibition [1] read?
**A.** 93%

**Q.** What about the Inhibition [2] of the same compound?
**A.** 49%

**Q.** What about the Inhibition [3] of the same compound?
**A.** 11%

**Q.** With `CC(=O)N[C@H](C(=O)Nc1ccc(-c2ccc(-c3nc4cc(C(F)(F)F)ccc4[nH]3)cc2)cc1)C(C)C` as the compound, how does the Inhibition [1] read?
**A.** 88%

**Q.** What about the Inhibition [2] of the same compound?
**A.** 76%

**Q.** And the Inhibition [3]?
**A.** 24%

**Q.** With `CC1(C)N=C(N)N=C(N)N1O.Cl` as the compound, how does the Inhibition [1] read?
**A.** 93%

**Q.** And the Inhibition [2]?
**A.** 1%

**Q.** And the Inhibition [3]?
**A.** 7%

**Q.** Which Inhibition [1] does the source give for `CC(C)NCc1ccc(-c2ccc(NC(=O)c3ccc(C#N)cc3)cc2)cc1.O=C(O)C(F)(F)F` here?
**A.** 90%

**Q.** What about the Inhibition [2] of the same compound?
**A.** 0%

**Q.** What about the Inhibition [3] of the same compound?
**A.** 23%

**Q.** For `COc1ccc2nccc([C@@H](O)CNCCCN(C)CCOc3cc(F)cc(F)c3)c2c1.O=C(O)C(=O)O`, which Inhibition [1] is on record?
**A.** 99%

**Q.** What about the Inhibition [2] of the same compound?
**A.** 58%

**Q.** And the Inhibition [3]?
**A.** 11%

**Q.** Which Inhibition [1] does the source give for `COc1ccc(C(=O)N2CCC3(CC2)C(=O)N(CC(=O)NC2CCCCC2)CN3c2ccccc2)c(OC)c1` here?
**A.** 100%

**Q.** What about the Inhibition [2] of the same compound?
**A.** 99%

**Q.** And the Inhibition [3]?
**A.** 4%

**Q.** Which results are given for `O=C1SC(S)=NC1=CNCCCCCCO`?
**A.** Inhibition [1]: 91%; Inhibition [2]: 1%; Inhibition [3]: 7%

**Q.** For `CC(=O)N1Cc2ccccc2C1=O`, which Inhibition [1] is on record?
**A.** 97%

**Q.** What about the Inhibition [2] of the same compound?
**A.** 0%

**Q.** And the Inhibition [3]?
**A.** 10%

**Q.** `CCC(C)OC(=O)C1=C(C)NC2=C(C(=O)CC(c3ccc(OC)c(OC)c3)C2)C1c1cccc(O)c1` (stereo unspecified) was tested. Which Inhibition [1] did it give?
**A.** 100%

**Q.** What about the Inhibition [2] of the same compound?
**A.** 98%

**Q.** And the Inhibition [3]?
**A.** 0%

Reference: ChEMBL document CHEMBL1157539, “Thousands of chemical starting points for antimalarial lead identification” (Nature, 2010)
